# Paper PMC5540273 (PLoS ONE, 2017)
# Tests used:
# Conditions in all cases: concentration: 1 μM, replicates: in singlicate; n = 1
# [1] = tested on: T1, MINK
# T1 construct: gene MINK1
# [2] = tested on: MKK7
# [3] = tested on: MKNK1
# [4] = tested on: MKNK2
# [5] = tested on: T2, MLCK
# T2 construct: gene MYLK3
# [6] = tested on: T3, MLK1
# T3 construct: gene MAP3K9
# [7] = tested on: MLK2
# [8] = tested on: MLK3
# [9] = tested on: MRCKA
# [10] = tested on: T4, MRCKB
# T4 construct: gene CDC42BPB
# [11] = tested on: MST1R
# [12] = tested on: T5, MST1
# T5 construct: gene STK4
# [13] = tested on: T6, MST2
# T6 construct: gene STK3
# [14] = tested on: T7, MST3
# T7 construct: gene STK24
# [15] = tested on: MST4
# [16] = tested on: MTOR
# [17] = tested on: MUSK
# [18] = tested on: MYLK2
# [19] = tested on: MYLK4
# [20] = tested on: MYLK
# 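Also: KINOMEscan kinase panel screen.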
structure (smiles),measurement,setting,value
CC(=O)c1c(C)c2cnc(Nc3ccc(N4CCNCC4)cn3)nc2n(C2CCCC2)c1=O,%Inh,[1],0%
same,%Inh,[2],0%
same,%Inh,[3],0%
same,%Inh,[4],0%
same,%Inh,[5],8%
same,%Inh,[6],0%
same,%Inh,[7],0%
same,%Inh,[8],0%
same,%Inh,[9],0%
same,%Inh,[10],35%
same,%Inh,[11],6%
same,%Inh,[12],0%
same,%Inh,[13],0%
same,%Inh,[14],5%
same,%Inh,[15],0%
same,%Inh,[16],55%
same,%Inh,[17],8%
same,%Inh,[18],6%
same,%Inh,[19],0%
same,%Inh,[20],9%
CC(=O)c1c(C)c2cnc(Nc3ccn(C)n3)nc2n(C2CCCC2)c1=O,%Inh,[1],8%
same,%Inh,[2],0%
same,%Inh,[3],0%
same,%Inh,[4],0%
same,%Inh,[5],0%
same,%Inh,[6],0%
same,%Inh,[7],21%
same,%Inh,[8],0%
same,%Inh,[9],0%
same,%Inh,[10],5%
same,%Inh,[11],4%
same,%Inh,[12],2%
same,%Inh,[13],0%
same,%Inh,[14],10%
same,%Inh,[15],0%
same,%Inh,[16],14%
same,%Inh,[17],0%
same,%Inh,[18],0%
same,%Inh,[19],0%
same,%Inh,[20],0%
CCc1ccc(-c2ccc3c(c2)-c2n[nH]cc2S(=O)(=O)N3C)cc1,%Inh,[1],2%
same,%Inh,[2],0%
same,%Inh,[3],0%
same,%Inh,[4],0%
same,%Inh,[5],16%
same,%Inh,[6],13%
same,%Inh,[7],16%
same,%Inh,[8],0%
same,%Inh,[9],0%
same,%Inh,[10],6%
same,%Inh,[11],0%
same,%Inh,[12],8%
same,%Inh,[13],0%
same,%Inh,[14],0%
same,%Inh,[15],0%
same,%Inh,[16],0%
same,%Inh,[17],0%
same,%Inh,[18],0%
same,%Inh,[19],0%
same,%Inh,[20],0%
CC(=O)c1cccc(NC(=O)NC2CCN(c3ccnc(Nc4ccc(F)cc4)n3)C2)c1 (stereo not shown) [GSK1379710],%Inh,[1],11%
same,%Inh,[2],0%
same,%Inh,[3],27%
same,%Inh,[4],0%
same,%Inh,[5],0%
same,%Inh,[6],0%
same,%Inh,[7],0%
same,%Inh,[8],3%
same,%Inh,[9],20%
same,%Inh,[10],0%
same,%Inh,[11],31%
same,%Inh,[12],0%
same,%Inh,[13],22%
same,%Inh,[14],3%
same,%Inh,[15],0%
same,%Inh,[16],21%
same,%Inh,[17],8%
same,%Inh,[18],0%
same,%Inh,[19],21%
same,%Inh,[20],11%
O=c1cc(N2CCOCC2)nc2n(Cc3cccc(Cl)c3Cl)c3ccccc3n12 [GSK2299009],%Inh,[1],5%
same,%Inh,[2],28%
same,%Inh,[3],10%
same,%Inh,[4],8%
same,%Inh,[5],16%
same,%Inh,[6],0%
same,%Inh,[7],32%
same,%Inh,[8],36%
same,%Inh,[9],24%
same,%Inh,[10],14%
same,%Inh,[11],44%
same,%Inh,[12],39%
same,%Inh,[13],9%
same,%Inh,[14],6%
same,%Inh,[15],0%
same,%Inh,[16],19%
same,%Inh,[17],39%
same,%Inh,[18],17%
same,%Inh,[19],13%
same,%Inh,[20],31%
Cc1ccc(NC(=O)Nc2ccccc2)cc1-c1ccc(C(=O)Nc2ccncc2)cc1 [GSK1398471],%Inh,[1],3%
same,%Inh,[2],23%
same,%Inh,[3],3%
same,%Inh,[4],0%
same,%Inh,[5],0%
same,%Inh,[6],0%
same,%Inh,[7],0%
same,%Inh,[8],4%
same,%Inh,[9],5%
same,%Inh,[10],24%
same,%Inh,[11],29%
same,%Inh,[12],0%
same,%Inh,[13],0%
same,%Inh,[14],0%
same,%Inh,[15],0%
same,%Inh,[16],0%
same,%Inh,[17],4%
same,%Inh,[18],0%
same,%Inh,[19],3%
same,%Inh,[20],20%
Cl.Cl.Cl.N#Cc1ccc(CCNc2nccc(-c3cccc(CN4CCNCC4)c3)n2)cc1 [GSK2137462],%Inh,[1],3%
same,%Inh,[2],0%
same,%Inh,[3],46%
same,%Inh,[4],2%
same,%Inh,[5],0%
same,%Inh,[6],0%
same,%Inh,[7],0%
same,%Inh,[8],0%
same,%Inh,[9],48%
same,%Inh,[10],19%
same,%Inh,[11],37%
same,%Inh,[12],0%
same,%Inh,[13],0%
same,%Inh,[14],18%
same,%Inh,[15],0%
same,%Inh,[16],0%
same,%Inh,[17],14%
same,%Inh,[18],12%
same,%Inh,[19],38%
same,%Inh,[20],35%
Fc1ccc(-c2nc3n(c2-c2ccncc2)CCS3)cc1 [GI98581],%Inh,[1],45%
same,%Inh,[2],0%
same,%Inh,[3],0%
same,%Inh,[4],2%
same,%Inh,[5],15%
same,%Inh,[6],3%
same,%Inh,[7],19%
same,%Inh,[8],21%
same,%Inh,[9],2%
same,%Inh,[10],25%
same,%Inh,[11],39%
same,%Inh,[12],29%
same,%Inh,[13],25%
same,%Inh,[14],0%
same,%Inh,[15],0%
same,%Inh,[16],12%
same,%Inh,[17],15%
same,%Inh,[18],14%
same,%Inh,[19],0%
same,%Inh,[20],12%
Cc1ccc(NC(=O)Nc2ccc(Cl)c(C(F)(F)F)c2)cc1-c1ccc(C(=O)Nc2ccncc2)cc1 [GSK1398470],%Inh,[1],20%
same,%Inh,[2],0%
same,%Inh,[3],3%
same,%Inh,[4],0%
same,%Inh,[5],0%
same,%Inh,[6],10%
same,%Inh,[7],36%
same,%Inh,[8],17%
same,%Inh,[9],1%
same,%Inh,[10],5%
same,%Inh,[11],38%
same,%Inh,[12],9%
same,%Inh,[13],0%
same,%Inh,[14],13%
same,%Inh,[15],0%
same,%Inh,[16],16%
same,%Inh,[17],10%
same,%Inh,[18],0%
same,%Inh,[19],2%
same,%Inh,[20],24%
COc1ccc(Nc2nccc(N3CCC(NC(=O)C(C)c4ccc(Cl)cc4)CC3)n2)cc1 (stereo not shown) [GSK1379812],%Inh,[1],51%
same,%Inh,[2],0%
same,%Inh,[3],36%
same,%Inh,[4],5%
same,%Inh,[5],0%
same,%Inh,[6],0%
same,%Inh,[7],0%
same,%Inh,[8],52%
same,%Inh,[9],20%
same,%Inh,[10],0%
same,%Inh,[11],54%
same,%Inh,[12],44%
same,%Inh,[13],0%
same,%Inh,[14],0%
same,%Inh,[15],0%
same,%Inh,[16],3%
same,%Inh,[17],0%
same,%Inh,[18],6%
same,%Inh,[19],6%
same,%Inh,[20],4%
Nc1nccc(-c2c(-c3ccc(F)cc3)ncn2C2CCN(Cc3ccccc3)CC2)n1 [SB-219980],%Inh,[1],32%
same,%Inh,[2],0%
same,%Inh,[3],0%
same,%Inh,[4],0%
same,%Inh,[5],5%
same,%Inh,[6],11%
same,%Inh,[7],8%
same,%Inh,[8],0%
same,%Inh,[9],0%
same,%Inh,[10],20%
same,%Inh,[11],0%
same,%Inh,[12],17%
same,%Inh,[13],8%
same,%Inh,[14],0%
same,%Inh,[15],0%
same,%Inh,[16],23%
same,%Inh,[17],0%
same,%Inh,[18],0%
same,%Inh,[19],0%
same,%Inh,[20],0%
